The list is not random: actives were taken first. Their share in the collection is about 14%.
A350 autofl: compound fluoresces in the Alexa 350 spectral region | Compound autofluorescence, 340/450 nm, Alexa 350 dye-equivalents; stronger effect = higher value | max dye-equivalent concentration, M | 59,000 compounds, 11% hits; in the data active means max dye-equivalent concentration above about 10 nM; inconclusive means mostly about 1.1 nM to 9.6 nM
4MU fluor: 4-MU region autofluorescence; compound autofluorescence, 340/450 nm, 4-MU equivalents; stronger effect = higher value; max dye-equivalent concentration, M; 59,000 compounds, 11% hits; in the data active means max dye-equivalent concentration above about 10 nM; inconclusive means mostly about 1.1 nM to 9.6 nM
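Compounds in 100 mM Tris, pH 8.0, incubated 15 min at room temperature, then fluorescence read at 340 nm excitation/450 nm emission. Signal converted to 4-MU dye-equivalent concentration using an on-plate six-point 4-MU standard curve.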
AID923: qHTS Assay for Allosteric/Competitive Inhibitors of Caspase-1: Spectroscopic Profiling in AFC Spectral Region; compound fluorescence, AFC spectral region (405/520 nm); Potency, µM (top dose mostly 57.5 µM), for inactives: at the highest dose fluorescence increase, most hits filed as activators; 75,000 compounds, 1.1% hits; further: potency means the concentration at half of the fitted maximal effect; 0% is about no effect
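Baseline compound fluorescence (AFC region, 405 nm ex/520 nm em) taken from the intercept of kinetic reads with 50 nM caspase-1 and 5 uM Ac-WEHD-AFC; normalized to an on-plate AFC standard curve; compounds titrated up to 57 uM.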
HSD17B inhib: inhibitors of human HSD17B10 dehydrogenase. Q99714. AID 893. recombinant HSD17B10, NADH fluorescence kinetic. Potency, µM (doses to about 57.1 µM), for the others: at the highest dose activity change, negative = inhibition, hits mostly inhibitors. 75,000 compounds, 7.6% hits;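 further: the protocol describes HADH2 (HSD17B10) and not the HSD17B4 of the title; potency means the concentration at half of the fitted maximal effect; on the % scale 0 is the no-effect control and ±100 the full control effect; nearly all actives have a fitted effect of over 70% in size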
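His-tagged E. coli-expressed HADH2 at 20 nM in 100 mM Tris-HCl pH 9.0 with 0.01 % Tween-20, preincubated 15 min with compound at room temperature. Reaction with 1 mM NAD+ and 90 uM beta-hydroxybutyryl coenzyme A; NADH fluorescence (360/450 nm) read kinetically over 4 min, last minus first point.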
CRE-bla Fsk: modulators of forskolin-stimulated CRE signaling in CHO cells. CHO CRE-bla reporter (cAMP response element driving beta-lactamase), forskolin EC10, beta-lactamase ratio. Potency, µM (titrated, usually from 38.2 µM), for inactives: at the highest dose activity change, negative = inhibition, hits mostly activators. AID 662. 71,000 compounds, 2.5% hits; active means well fitted activation curve with a large enough effect in the signal ratio, with a control signal flat, not every such curve was filed as active; inconclusive means small, poorly fitted or top-dose-only effect, or effect the other way, or a change in a side signal; the % refers to the signal ratio; further: potency means the concentration at half of the fitted maximal effect; % of control where 0% means no effect
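CRE-bla CHO reporter cells treated with compound titration plus EC10 NKH 477 (water-soluble forskolin), incubated 3 h at 37 °C; CCF4 loading 2 h at room temperature, 460/530 nm emission ratio read, AC50 values derived for positive or negative modulators.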
HADH2 inh: inhibitors of human HADH2 dehydrogenase; recombinant HADH2, NADH fluorescence, beta-hydroxybutyryl-CoA; Potency, µM (series often up to 57.1 µM), without a hit: top-dose activity change, negative = inhibition, most hits filed as inhibitors; 73,000 compounds, 3.4% hits; further: potency means the concentration at half of the fitted maximal effect; on the % scale 0 is the no-effect control and ±100 the full control effect; nearly all actives have a fitted effect of over 60% in size
Target sequence (Q99714 whole entry, looked up, one chain of several): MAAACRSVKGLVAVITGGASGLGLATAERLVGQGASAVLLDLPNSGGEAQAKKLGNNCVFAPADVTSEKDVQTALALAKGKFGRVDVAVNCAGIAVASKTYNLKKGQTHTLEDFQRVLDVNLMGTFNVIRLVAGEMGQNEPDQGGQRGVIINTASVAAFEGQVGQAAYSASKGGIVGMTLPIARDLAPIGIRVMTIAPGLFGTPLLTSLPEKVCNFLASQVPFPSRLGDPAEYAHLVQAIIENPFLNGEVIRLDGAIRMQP
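Read-out: 360 nm excitation, 450 nm emission, kinetic over 4 min. Conditions: His-tagged human HADH2 20 nM, pH 9.0 Tris with Tween-20, 1 mM NAD+, 90 uM beta-hydroxybutyryl-CoA.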
The depositor's hits bear a star; [ ] = remark or other dose. Unless noted, the call rests on the fitted dose curve; in most records, active means well fitted curve in the direction sought with a large enough effect; inconclusive means small, poorly fitted or top-dose-only effect, or another doubt; inactive means no such curve, though single readings can be large; an effect the other way counts as inactive or inconclusive.

Results for COc1cc(-c2nnc(-c3ccc(S(=O)(=O)c4ccccc4)cc3)o2)cc(OC)c1OC ?
A350 autofl: 1.7e-07M*; 4MU fluor: 1.7e-07M*; AID923: 2%; CRE-bla Fsk: 4µM*

What do the screens show for `O=C(Nc1ccccc1-c1nnn(CC(=O)N2CCCc3ccccc32)n1)c1ccco1`?
A350 autofl: inactive; 4MU fluor: inactive; AID923: 0%; HSD17B inhib: 32µM*; CRE-bla Fsk: 29%; HADH2 inh: -11%

How did COc1ccc(Cl)cc1NC(=O)CSc1nc(N2CCCCC2)nc(N2CCCCC2)n1 do in these assays?
A350 autofl: inactive; 4MU fluor: inactive; AID923: -2%; HSD17B inhib: -3%; CRE-bla Fsk: -5%; HADH2 inh: 3%

How did O=C(Nc1ccc2oc(-c3ccccc3Cl)nc2c1)c1ncn[nH]1 do in these assays?
A350 autofl: inconclusive; 4MU fluor: inconclusive; AID923: 0%; HSD17B inhib: 3.2µM*; CRE-bla Fsk: 21%; HADH2 inh: 2%

What do the screens show for `COc1cc(OC)cc(C(=O)OCn2nnc3ccccc3c2=O)c1`?
AID923: -1%; HSD17B inhib: 17%; CRE-bla Fsk: 13µM*; HADH2 inh: -9%

Results for CNc1nc(NC)nc(-n2c(C(F)(F)F)nc3ccccc32)n1 ?
A350 autofl: inconclusive; 4MU fluor: inactive; AID923: 0%; HSD17B inhib: 9%; CRE-bla Fsk: 13µM*; HADH2 inh: 1%

Results for CC(=O)Nc1ccc(-c2nc3ccc(Cl)cc3[nH]2)cc1 ?
AID923: -2%; HSD17B inhib: 20µM*

How did COc1cc(C(c2sc3nc(C)nn3c2O)N2CC(C)CC(C)C2)cc(OC)c1OC (stereo not drawn) do in these assays?
AID923: 4%; HSD17B inhib: 1%; CRE-bla Fsk: 10%; HADH2 inh: -11%

How did O=C1C=CC2(OCCCO2)C(Br)=C1 do in these assays?
AID923: 1%[11.5 µM]; HSD17B inhib: 8%[11.4 µM]; HADH2 inh: -1%[11.4 µM]

Results for CSc1nc2c(c(=O)[nH]c(=O)n2C)n1C/C=C(\C)Cl ?
A350 autofl: inactive; 4MU fluor: inactive; AID923: 2%; HSD17B inhib: -1%; CRE-bla Fsk: 13µM*; HADH2 inh: -22%

What do the screens show for `CCc1nc(NC(C)C)c2oc3ccccc3c2n1`?
A350 autofl: inconclusive; 4MU fluor: inactive; AID923: 0%; HSD17B inhib: -22%; CRE-bla Fsk: 1.6µM*; HADH2 inh: 9%

How did O=C(O)[C@@H](O)[C@@H](O)[C@@H](O)[C@@H](O)c1nc2ccccc2s1 do in these assays?
A350 autofl: inactive; 4MU fluor: inactive; AID923: -1%[11.5 µM]; HSD17B inhib: -22%[11.4 µM]; CRE-bla Fsk: -12%[7.6 µM]; HADH2 inh: inconclusive

How did COC(=O)c1ccc(C2C(C(=O)Nc3ccc(C)cc3C)=C(C)Nc3ncnn32)cc1 (stereo not drawn) do in these assays?
AID923: -1%; HSD17B inhib: -1%; CRE-bla Fsk: -7%; HADH2 inh: 6%

Results for Cc1ccc(Nc2nc(N3CCOCC3)c3ccccc3n2)cc1 ?
A350 autofl: 8.6e-08M*; 4MU fluor: 6.4e-08M*; AID923: 1%; HSD17B inhib: inconclusive; CRE-bla Fsk: 2%; HADH2 inh: -10%

What do the screens show for `O=C(NCCC1=CCCCC1)C1CCN(S(=O)(=O)c2cccc3nsnc23)CC1`?
A350 autofl: 6.8e-08M*; 4MU fluor: 8.6e-08M*; AID923: 0%; HSD17B inhib: -8%; CRE-bla Fsk: -21%; HADH2 inh: inconclusive

How did COc1cc(S(=O)(=O)NCc2ccccc2)ccc1F do in these assays?
A350 autofl: inactive; 4MU fluor: inactive; AID923: 0%; HSD17B inhib: 2%; CRE-bla Fsk: inconclusive; HADH2 inh: 10%

Results for N[C@@H](Cc1ccc(O)c(I)c1)C(=O)O ?
A350 autofl: inactive; 4MU fluor: inactive; AID923: -1%; HSD17B inhib: -6%; HADH2 inh: -4%

Results for NC(=O)NC(=O)[C@H]1CCCC[C@@H]1C(=O)O ?
A350 autofl: inactive; 4MU fluor: inactive; AID923: 1%[11.5 µM]; HSD17B inhib: 5%[11.4 µM]; CRE-bla Fsk: -4%[7.6 µM]; HADH2 inh: -12%[11.4 µM]

Results for C[C@@H]1O[C@@H](O)[C@@H](O)[C@H](O)[C@H]1O ?
A350 autofl: inactive; 4MU fluor: inactive; AID923: -2%[11.5 µM]; HSD17B inhib: -2%[11.4 µM]; CRE-bla Fsk: 18%[7.6 µM]; HADH2 inh: -3%[11.4 µM]

What do the screens show for `CCOC(=O)c1cnc2c(C#N)c(C)nn2c1-c1ccccc1`?
AID923: 5%; HSD17B inhib: inconclusive; CRE-bla Fsk: inconclusive; HADH2 inh: inconclusive

What do the screens show for `CC[C@H](C)C(=O)O[C@H]1C[C@H](O)C=C2C=C[C@H](C)[C@H](CC[C@@H](O)C[C@@H](O)CC(=O)O)[C@H]21`?
AID923: 1%; HSD17B inhib: 5%; HADH2 inh: 2%

What do the screens show for `CC1CC(=O)c2cnc(NCc3ccco3)nc2C1` (stereo not drawn)?
A350 autofl: 1.4e-08M*; 4MU fluor: 1.1e-08M*; AID923: 1%; HSD17B inhib: 3%; CRE-bla Fsk: 18%; HADH2 inh: 10%

What do the screens show for `OC[C@H]1O[C@@H](n2cnc3cncnc32)[C@H](O)[C@@H]1O`?
AID923: -1%; HSD17B inhib: 0%

Results for O=c1nc(-c2ccccc2)c2ccccc2[nH]1 ?
A350 autofl: 1.7e-07M*; 4MU fluor: 2e-07M*; AID923: 3%; HSD17B inhib: 25µM*; CRE-bla Fsk: -3%; HADH2 inh: -16%

How did CC(=O)c1cc2ccccc2oc1=O do in these assays?
A350 autofl: 1.3e-08M*; 4MU fluor: 1.4e-08M*; AID923: -2%[25.7 µM]; HSD17B inhib: -8%[25.6 µM]; CRE-bla Fsk: -4%[17.1 µM]; HADH2 inh: -15%[25.6 µM]

How did CC(=O)OCC(=O)[C@@]1(O)CC[C@H]2[C@@H]3CCC4=CC(=O)CC[C@]4(C)[C@H]3C(=O)C[C@@]21C do in these assays?
A350 autofl: 1.6e-08M*; 4MU fluor: 1.1e-08M*; AID923: 4%; HSD17B inhib: 2%; HADH2 inh: 18%

What do the screens show for `CC(C)Oc1ccc(C(=O)Nc2ccc(N3CCCC3)cc2)cc1`?
AID923: -1%; HSD17B inhib: inconclusive; CRE-bla Fsk: inconclusive; HADH2 inh: 3.2µM*

How did CC1CCCN(C(=O)CSc2nnc(-c3ccc(S(=O)(=O)N4CCOCC4)cc3)n2C)C1 (stereo not drawn) do in these assays?
A350 autofl: inactive; 4MU fluor: inactive; AID923: 1%; HSD17B inhib: 25µM*; CRE-bla Fsk: 3%; HADH2 inh: 10%
